Experimental data from the supplement of paper PMC11732987, “Enantioselective OTUD7B fragment discovery through chemoproteomics screening and high-throughput optimisation” (Communications Chemistry, 2025).

Tests used:
Assay in all cases: log2 ratio of Biotin-Ahx-Ub-VS probe labelling (fragment/DMSO); higher = less target engagement (more negative = stronger competition), active = hit call of the paper (q ≤ 0.05, log2 ratio ≤ -1)
Conditions in all cases: compound concentration: 200 uM; treatment time: 3 h
USP9X = USP9X (UniProt Q93008)
Method in brief: (§1)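 Using Biotin-Ahx-Ub-VS at 0.5 µM final for 1 h, DUBs were labelled in HEK293T lysate (495 µg per sample) that had first been treated in triplicate with fragment at 200 µM or vehicle for 3 h. NeutrAvidin enrichment, LysC and trypsin digestion and diaPASEF LC-MS/MS followed. Spectronaut label-free quantities were global-median-normalised. Values are average log2 fragment/vehicle ratios by unpaired t-test, using proteins with ≥2 unique peptides.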

UniProt O00487 = biological target: UniProt O00487
Method in brief: as §1

UniProt O00507 = biological target: UniProt O00507
Method in brief: as §1

UniProt P51784 = biological target: UniProt P51784
Method in brief: as §1

UniProt Q5T2D3 = biological target: T1, UniProt Q5T2D3
T1 sequence (whole entry): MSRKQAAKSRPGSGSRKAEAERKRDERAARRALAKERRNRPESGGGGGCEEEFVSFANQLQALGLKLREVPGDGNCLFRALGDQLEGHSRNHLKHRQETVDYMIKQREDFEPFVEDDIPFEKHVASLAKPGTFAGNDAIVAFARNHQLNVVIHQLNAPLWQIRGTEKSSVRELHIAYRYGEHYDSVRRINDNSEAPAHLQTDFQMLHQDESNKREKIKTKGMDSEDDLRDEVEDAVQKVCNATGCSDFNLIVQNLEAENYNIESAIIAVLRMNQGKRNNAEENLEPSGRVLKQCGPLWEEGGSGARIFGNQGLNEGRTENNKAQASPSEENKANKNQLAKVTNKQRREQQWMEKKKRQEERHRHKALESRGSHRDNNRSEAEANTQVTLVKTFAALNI
Method in brief: as §1

UniProt Q8TE49 = biological target: T2, UniProt Q8TE49
T2 sequence (whole entry): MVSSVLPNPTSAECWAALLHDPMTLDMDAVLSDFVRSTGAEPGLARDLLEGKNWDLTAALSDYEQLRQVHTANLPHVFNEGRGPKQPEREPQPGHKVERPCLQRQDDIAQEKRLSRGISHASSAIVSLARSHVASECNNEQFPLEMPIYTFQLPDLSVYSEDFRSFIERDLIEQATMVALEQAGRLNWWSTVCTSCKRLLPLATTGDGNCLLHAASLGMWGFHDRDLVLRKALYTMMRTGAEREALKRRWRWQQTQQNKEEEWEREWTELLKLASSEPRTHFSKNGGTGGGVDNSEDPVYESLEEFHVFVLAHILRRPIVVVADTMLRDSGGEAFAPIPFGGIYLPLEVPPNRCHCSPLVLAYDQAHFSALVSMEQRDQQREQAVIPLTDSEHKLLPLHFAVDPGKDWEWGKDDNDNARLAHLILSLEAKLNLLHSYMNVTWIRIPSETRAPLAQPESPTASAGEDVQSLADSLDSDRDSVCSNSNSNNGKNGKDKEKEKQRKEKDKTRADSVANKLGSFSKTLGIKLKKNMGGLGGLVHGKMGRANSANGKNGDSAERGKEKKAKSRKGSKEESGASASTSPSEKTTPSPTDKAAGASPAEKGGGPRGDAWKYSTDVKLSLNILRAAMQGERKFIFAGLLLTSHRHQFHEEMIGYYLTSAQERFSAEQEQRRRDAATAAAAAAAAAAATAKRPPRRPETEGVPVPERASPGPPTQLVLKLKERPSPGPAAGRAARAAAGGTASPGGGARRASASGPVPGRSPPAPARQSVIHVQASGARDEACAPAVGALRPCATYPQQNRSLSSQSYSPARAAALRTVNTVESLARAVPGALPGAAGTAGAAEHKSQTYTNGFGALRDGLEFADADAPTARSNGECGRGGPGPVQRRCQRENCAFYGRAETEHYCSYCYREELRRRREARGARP
Method in brief: as §1

UniProt Q9P2H5 = biological target: T3, UniProt Q9P2H5
T3 sequence (whole entry): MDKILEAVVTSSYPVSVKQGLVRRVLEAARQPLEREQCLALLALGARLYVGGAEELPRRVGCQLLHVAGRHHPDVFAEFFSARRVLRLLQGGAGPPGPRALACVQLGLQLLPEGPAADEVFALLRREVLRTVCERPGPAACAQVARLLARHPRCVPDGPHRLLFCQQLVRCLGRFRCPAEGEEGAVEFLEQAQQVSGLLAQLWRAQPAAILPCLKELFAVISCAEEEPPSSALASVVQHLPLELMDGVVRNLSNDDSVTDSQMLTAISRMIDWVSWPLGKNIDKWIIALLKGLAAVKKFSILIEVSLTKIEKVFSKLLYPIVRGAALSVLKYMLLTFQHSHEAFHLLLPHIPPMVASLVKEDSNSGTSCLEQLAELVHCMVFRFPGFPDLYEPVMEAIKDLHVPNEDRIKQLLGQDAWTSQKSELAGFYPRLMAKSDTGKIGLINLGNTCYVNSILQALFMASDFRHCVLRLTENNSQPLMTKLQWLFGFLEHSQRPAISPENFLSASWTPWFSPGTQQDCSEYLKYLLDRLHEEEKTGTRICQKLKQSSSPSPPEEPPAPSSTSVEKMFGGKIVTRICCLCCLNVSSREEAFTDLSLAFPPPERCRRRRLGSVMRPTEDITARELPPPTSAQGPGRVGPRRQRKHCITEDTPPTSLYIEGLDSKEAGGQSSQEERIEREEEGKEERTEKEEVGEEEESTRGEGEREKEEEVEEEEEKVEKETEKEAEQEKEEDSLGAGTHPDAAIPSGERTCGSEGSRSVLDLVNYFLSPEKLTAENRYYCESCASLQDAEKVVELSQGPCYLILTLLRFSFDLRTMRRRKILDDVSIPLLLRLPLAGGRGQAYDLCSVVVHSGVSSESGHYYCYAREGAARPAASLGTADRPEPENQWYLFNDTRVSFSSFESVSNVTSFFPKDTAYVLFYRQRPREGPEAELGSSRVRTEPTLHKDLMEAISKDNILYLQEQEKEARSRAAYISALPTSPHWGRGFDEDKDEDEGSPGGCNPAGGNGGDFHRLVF
Method in brief: as §1

UniProt Q9UGI0 = biological target: T4, UniProt Q9UGI0
T4 sequence (whole entry): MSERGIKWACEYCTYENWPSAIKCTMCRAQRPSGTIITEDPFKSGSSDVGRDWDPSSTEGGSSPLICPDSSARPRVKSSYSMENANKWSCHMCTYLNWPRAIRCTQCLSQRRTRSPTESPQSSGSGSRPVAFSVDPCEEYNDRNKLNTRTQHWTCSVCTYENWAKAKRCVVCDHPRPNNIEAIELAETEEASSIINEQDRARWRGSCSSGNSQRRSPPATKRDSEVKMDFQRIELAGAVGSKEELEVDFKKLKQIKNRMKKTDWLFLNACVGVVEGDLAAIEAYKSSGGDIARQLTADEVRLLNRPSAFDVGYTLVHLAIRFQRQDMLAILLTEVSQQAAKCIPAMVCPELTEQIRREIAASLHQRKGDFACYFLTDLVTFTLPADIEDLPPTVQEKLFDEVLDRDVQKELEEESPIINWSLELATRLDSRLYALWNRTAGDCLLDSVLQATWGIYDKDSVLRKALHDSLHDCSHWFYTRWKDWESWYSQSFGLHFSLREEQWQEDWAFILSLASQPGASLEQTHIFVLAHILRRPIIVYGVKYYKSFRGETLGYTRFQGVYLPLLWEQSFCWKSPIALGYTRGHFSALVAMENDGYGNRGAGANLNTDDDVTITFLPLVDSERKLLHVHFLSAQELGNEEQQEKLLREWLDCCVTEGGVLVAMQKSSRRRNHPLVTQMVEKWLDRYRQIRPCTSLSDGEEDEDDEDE
Method in brief: as §1

YOD1 = biological target: T5, YOD1 (UniProt Q5VVQ6)
T5 sequence (whole entry): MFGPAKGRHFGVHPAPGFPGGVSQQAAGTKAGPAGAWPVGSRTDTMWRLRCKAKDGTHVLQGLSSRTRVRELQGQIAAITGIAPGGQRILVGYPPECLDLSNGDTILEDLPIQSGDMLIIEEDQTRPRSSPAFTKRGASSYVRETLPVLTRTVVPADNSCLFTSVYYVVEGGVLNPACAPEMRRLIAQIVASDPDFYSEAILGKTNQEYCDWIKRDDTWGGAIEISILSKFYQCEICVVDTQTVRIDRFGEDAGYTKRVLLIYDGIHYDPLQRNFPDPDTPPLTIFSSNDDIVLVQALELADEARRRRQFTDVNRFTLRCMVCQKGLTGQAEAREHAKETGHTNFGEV
Method in brief: as §1

Measured: log2 ratio of Biotin-Ahx-Ub-VS probe labelling

UniProt P51784, sequence (P51784 whole entry): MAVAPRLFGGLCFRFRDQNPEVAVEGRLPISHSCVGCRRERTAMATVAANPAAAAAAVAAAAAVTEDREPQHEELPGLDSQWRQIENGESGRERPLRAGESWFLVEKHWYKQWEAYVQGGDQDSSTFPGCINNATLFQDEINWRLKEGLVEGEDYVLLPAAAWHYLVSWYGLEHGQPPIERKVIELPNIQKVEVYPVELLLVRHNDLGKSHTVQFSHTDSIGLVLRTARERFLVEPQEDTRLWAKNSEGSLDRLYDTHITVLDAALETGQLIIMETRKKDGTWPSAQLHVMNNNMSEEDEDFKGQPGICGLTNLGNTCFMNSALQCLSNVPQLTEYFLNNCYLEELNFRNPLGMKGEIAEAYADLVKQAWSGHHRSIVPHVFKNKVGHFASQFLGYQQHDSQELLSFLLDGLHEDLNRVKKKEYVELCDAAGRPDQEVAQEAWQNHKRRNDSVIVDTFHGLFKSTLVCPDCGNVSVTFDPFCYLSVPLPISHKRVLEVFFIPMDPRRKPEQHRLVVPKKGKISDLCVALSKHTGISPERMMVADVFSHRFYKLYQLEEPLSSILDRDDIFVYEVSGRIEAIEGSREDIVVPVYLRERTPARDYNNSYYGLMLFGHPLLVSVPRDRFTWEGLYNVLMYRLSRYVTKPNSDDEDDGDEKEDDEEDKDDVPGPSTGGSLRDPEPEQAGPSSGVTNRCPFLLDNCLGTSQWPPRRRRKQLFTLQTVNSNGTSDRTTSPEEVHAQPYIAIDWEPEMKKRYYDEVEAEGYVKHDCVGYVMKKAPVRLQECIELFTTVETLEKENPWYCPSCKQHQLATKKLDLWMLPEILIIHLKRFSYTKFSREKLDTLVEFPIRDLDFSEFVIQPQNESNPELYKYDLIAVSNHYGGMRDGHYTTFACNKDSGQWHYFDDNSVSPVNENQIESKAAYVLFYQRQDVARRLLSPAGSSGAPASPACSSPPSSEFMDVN
USP9X, sequence (Q93008 whole entry, the tested form may be a part): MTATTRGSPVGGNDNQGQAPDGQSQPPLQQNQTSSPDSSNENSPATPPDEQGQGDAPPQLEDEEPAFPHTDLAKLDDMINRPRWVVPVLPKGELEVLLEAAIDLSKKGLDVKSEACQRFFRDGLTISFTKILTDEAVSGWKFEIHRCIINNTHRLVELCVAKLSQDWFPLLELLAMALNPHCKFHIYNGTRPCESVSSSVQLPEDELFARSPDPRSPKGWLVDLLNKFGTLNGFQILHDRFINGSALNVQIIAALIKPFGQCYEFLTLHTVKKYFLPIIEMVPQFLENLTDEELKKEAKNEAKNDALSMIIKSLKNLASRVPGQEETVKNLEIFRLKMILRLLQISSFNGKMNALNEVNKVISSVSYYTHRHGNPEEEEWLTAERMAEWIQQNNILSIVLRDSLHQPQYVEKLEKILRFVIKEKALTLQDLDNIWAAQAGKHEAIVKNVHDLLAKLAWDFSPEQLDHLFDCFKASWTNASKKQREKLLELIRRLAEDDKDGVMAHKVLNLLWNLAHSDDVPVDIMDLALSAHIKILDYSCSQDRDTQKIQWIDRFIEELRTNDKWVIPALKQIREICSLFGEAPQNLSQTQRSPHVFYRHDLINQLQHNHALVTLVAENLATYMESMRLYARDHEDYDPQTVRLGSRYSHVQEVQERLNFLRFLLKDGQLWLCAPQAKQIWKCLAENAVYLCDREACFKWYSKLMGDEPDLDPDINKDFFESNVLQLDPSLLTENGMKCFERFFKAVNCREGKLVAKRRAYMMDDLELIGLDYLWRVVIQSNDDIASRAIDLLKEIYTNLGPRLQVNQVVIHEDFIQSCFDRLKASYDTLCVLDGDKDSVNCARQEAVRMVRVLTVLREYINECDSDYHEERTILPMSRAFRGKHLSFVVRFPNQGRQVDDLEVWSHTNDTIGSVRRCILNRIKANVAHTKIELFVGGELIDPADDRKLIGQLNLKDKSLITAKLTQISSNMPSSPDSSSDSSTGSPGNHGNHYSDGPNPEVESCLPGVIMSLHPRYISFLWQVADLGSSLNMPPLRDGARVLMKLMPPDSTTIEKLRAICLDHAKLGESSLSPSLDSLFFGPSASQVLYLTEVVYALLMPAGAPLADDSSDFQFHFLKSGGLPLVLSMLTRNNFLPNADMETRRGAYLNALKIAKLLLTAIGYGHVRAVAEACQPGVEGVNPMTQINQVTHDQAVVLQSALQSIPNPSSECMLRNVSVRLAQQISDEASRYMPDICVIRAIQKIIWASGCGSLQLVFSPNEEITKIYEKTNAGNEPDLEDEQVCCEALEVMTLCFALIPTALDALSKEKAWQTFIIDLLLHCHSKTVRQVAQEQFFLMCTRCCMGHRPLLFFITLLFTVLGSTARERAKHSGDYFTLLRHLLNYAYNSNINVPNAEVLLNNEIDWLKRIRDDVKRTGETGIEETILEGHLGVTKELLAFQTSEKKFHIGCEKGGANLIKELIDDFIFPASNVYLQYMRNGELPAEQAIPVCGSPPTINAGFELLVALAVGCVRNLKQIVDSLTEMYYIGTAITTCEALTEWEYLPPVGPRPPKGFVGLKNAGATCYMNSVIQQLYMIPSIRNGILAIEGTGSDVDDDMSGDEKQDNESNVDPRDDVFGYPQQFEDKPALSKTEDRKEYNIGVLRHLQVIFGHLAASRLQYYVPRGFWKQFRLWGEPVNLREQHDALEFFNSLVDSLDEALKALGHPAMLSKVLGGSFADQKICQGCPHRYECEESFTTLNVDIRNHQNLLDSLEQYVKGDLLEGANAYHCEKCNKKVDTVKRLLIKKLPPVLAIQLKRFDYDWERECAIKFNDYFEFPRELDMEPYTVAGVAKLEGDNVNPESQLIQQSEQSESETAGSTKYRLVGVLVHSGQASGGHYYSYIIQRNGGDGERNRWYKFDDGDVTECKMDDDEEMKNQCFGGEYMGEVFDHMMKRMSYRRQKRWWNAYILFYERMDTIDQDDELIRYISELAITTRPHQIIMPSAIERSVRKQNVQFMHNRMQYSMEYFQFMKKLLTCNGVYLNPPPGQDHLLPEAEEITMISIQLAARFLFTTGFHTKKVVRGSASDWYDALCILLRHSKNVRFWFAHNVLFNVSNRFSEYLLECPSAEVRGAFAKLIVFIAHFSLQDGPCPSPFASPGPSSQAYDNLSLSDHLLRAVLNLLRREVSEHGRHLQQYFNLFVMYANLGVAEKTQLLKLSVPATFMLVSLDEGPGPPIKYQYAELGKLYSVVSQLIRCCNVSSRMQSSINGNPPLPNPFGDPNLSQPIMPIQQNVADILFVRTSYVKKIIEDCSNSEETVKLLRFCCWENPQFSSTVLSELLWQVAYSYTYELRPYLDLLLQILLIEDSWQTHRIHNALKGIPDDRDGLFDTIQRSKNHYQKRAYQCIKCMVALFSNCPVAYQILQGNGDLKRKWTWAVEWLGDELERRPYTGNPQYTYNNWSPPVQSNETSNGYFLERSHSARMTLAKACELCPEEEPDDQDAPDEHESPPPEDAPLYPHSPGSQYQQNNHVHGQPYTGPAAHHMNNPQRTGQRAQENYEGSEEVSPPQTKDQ
UniProt O00487, sequence (O00487 whole entry): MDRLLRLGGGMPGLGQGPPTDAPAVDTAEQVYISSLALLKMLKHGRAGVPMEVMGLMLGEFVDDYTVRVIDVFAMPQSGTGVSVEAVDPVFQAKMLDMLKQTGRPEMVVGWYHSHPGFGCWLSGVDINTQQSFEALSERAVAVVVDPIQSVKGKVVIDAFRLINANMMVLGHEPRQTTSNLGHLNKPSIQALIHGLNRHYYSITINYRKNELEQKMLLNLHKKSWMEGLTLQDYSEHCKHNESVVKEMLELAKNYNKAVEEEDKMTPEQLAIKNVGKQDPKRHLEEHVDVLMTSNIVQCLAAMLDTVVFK

Cc1nc(CNC(=O)CCl)c2ccccn12.Cl
inactive: USP9X -0.222 | UniProt O00487 0.0442 | UniProt O00507 0.444 | UniProt P51784 -0.0444 | UniProt Q5T2D3 -0.454 | UniProt Q8TE49 -0.499 | UniProt Q9P2H5 -0.818 | UniProt Q9UGI0 -0.311 | YOD1 0.114
